Laboratory results as given in PubChem BioAssay (NCI).
About 79,000 compounds went through this panel and 15% of them were active in at least one assay; those are over-represented in the sample as a whole. Unmarked numbers belong to inactive results. Calls of active or inactive are those of the source. Rule as the data show it: active = growth inhibition above about 70%; inactive = the rest.

Assay: NCI Yeast Anticancer Drug Screen. Data for the mgt1 strain (AID 153)
Conditions: S. cerevisiae mgt1 mutant growth inhibition, hits give high values
Method: Growth inhibition of yeast strains with defined genetic alterations is measured as a screen for potential anti-cancer activity. Selected strains with alterations in DNA damage repair or cell cycle control were exposed to compounds and growth inhibition was measured relative to vehicle treated controls. The strain used in this assay is mgt1

**Q.** For BrCC[N+]12CC[N+](CCBr)(CC1)C2, which growth inhibition (at 1.2 µM) is on record?
**A.** 12%

**Q.** And the growth inhibition (at 3.7 µM)?
**A.** -2%

**Q.** And the growth inhibition (at 11.0 µM)?
**A.** 42%

**Q.** What about the growth inhibition (at 33.0 µM) of the same molecule?
**A.** 88% (active)

**Q.** And the growth inhibition (at 100.0 µM)?
**A.** 96% (active)

**Q.** Which growth inhibition (at 1.2 µM) does the source give for O=[N+]([O-])c1oc2ccc3ccccc3c2c1CCO here?
**A.** 7%

**Q.** What about the growth inhibition (at 3.7 µM) of the same molecule?
**A.** 27%

**Q.** And the growth inhibition (at 11.0 µM)?
**A.** 85% (active)

**Q.** And the growth inhibition (at 33.0 µM)?
**A.** 98% (active)

**Q.** What about the growth inhibition (at 100.0 µM) of the same molecule?
**A.** 99% (active)

**Q.** Which results are given for Nc1nc(N)c2c(Cl)c(CNc3ccc(C(=O)NC(CC(=O)O)C(=O)O)cc3)ccc2n1 (stereo not given)?
**A.** growth inhibition (at 1.2 µM): 6%; growth inhibition (at 3.7 µM): -3%; growth inhibition (at 11.0 µM): -2%; growth inhibition (at 33.0 µM): 30%; growth inhibition (at 100.0 µM): 55%

**Q.** With O=C(COc1ccc(Cl)cc1Cl)NO as the molecule, how does the growth inhibition (at 1.2 µM) read?
**A.** -5%

**Q.** And the growth inhibition (at 3.7 µM)?
**A.** -5%

**Q.** And the growth inhibition (at 11.0 µM)?
**A.** -5%

**Q.** And the growth inhibition (at 33.0 µM)?
**A.** 4%

**Q.** What about the growth inhibition (at 100.0 µM) of the same molecule?
**A.** 58%

**Q.** What does the source list for COc1ccc(OC)c(/C=C/[N+](=O)[O-])c1?
**A.** growth inhibition (at 1.2 µM): 0%; growth inhibition (at 3.7 µM): -2%; growth inhibition (at 11.0 µM): 2%; growth inhibition (at 33.0 µM): 23%; growth inhibition (at 100.0 µM): 100% (active)

**Q.** Which growth inhibition (at 1.2 µM) does the source give for COC(=O)C1=C(C(=O)OC)SC2(S1)C(C(=O)OC)=C(C(=O)OC)Sc1c2ssc1=O here?
**A.** 44%

**Q.** What about the growth inhibition (at 3.7 µM) of the same molecule?
**A.** 51%

**Q.** What about the growth inhibition (at 11.0 µM) of the same molecule?
**A.** 88% (active)

**Q.** And the growth inhibition (at 33.0 µM)?
**A.** 99% (active)

**Q.** And the growth inhibition (at 100.0 µM)?
**A.** 92% (active)

**Q.** For OC1CCCC2CCC[N-]C12.OC1CCCC2CCC[N-]C12.[O]=[V][OH] (stereo not given), which growth inhibition (at 1.2 µM) is on record?
**A.** 24%

**Q.** And the growth inhibition (at 3.7 µM)?
**A.** 88% (active)

**Q.** What about the growth inhibition (at 11.0 µM) of the same molecule?
**A.** 98% (active)

**Q.** What about the growth inhibition (at 33.0 µM) of the same molecule?
**A.** 97% (active)

**Q.** And the growth inhibition (at 100.0 µM)?
**A.** 97% (active)

**Q.** With O=c1oc2ccccc2c(O)c1C(c1ccc2c(c1)Cc1ccccc1-2)c1c(O)c2ccccc2oc1=O as the molecule, how does the growth inhibition (at 1.2 µM) read?
**A.** 6%

**Q.** And the growth inhibition (at 3.7 µM)?
**A.** 8%

**Q.** What about the growth inhibition (at 11.0 µM) of the same molecule?
**A.** 31%

**Q.** And the growth inhibition (at 33.0 µM)?
**A.** 97% (active)

**Q.** What about the growth inhibition (at 100.0 µM) of the same molecule?
**A.** 97% (active)
